{
  "source": "PubChem BioAssay (NCATS)",
  "note": "“And” between values parts separate entries of the source, which are not always exact repeats. Equal values may be shown once. Results filed as inconclusive are left out. Unmarked numbers belong to inactive results. The call rests on the fitted dose curve; in most records, active means well fitted activation curve with a large enough effect; inconclusive means small, poorly fitted or top-dose-only effect; inactive means no such curve, though single readings can be large or run the other way.",
  "data": [
    {"molecular_target": "Cellular tumor antigen p53 (Homo sapiens) (UniProt P04637)", "sequence (P04637 whole entry, looked up)": "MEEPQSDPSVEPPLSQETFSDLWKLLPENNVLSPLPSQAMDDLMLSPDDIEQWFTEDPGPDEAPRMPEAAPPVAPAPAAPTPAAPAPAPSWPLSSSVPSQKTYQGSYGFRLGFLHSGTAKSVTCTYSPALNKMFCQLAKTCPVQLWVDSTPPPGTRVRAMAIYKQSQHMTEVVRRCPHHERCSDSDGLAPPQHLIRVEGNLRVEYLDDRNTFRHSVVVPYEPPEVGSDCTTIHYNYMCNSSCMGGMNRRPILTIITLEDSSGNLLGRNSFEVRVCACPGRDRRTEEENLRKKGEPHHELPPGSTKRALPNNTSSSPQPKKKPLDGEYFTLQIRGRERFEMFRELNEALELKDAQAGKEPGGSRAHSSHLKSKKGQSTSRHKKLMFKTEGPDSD", "experiment": "Primary qHTS for small molecule compounds that upregulate eGFP-tagged delta133p53alpha (in N-terminal) cells. (AID 2060322);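 further: series mostly up to about 56 µM; 0% = DMSO vehicle and 100% = reference activator; nearly all actives have a fitted effect of over 75% in size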", "details": "NCI-H358 eGFP-delta133p53alpha fluorescence, 24 h; activation: active compounds read high", "outline": "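NCI-H358 cells pre-induced 24 h with 10 ng/ml doxycycline to express N-terminal eGFP-delta133p53alpha, then dosed 24 h at 37C without doxycycline; fixed, Hoechst-stained, GFP intensity by laser scanning cytometry, normalized to DMSO (0%) and 57.5 uM 5-azacytidine (100%).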", "values": [
      {"smiles": "Cc1cc(NS(=O)(=O)c2ccc(N)cc2)no1", "activation": "-13.4% and 7.02%"},
      {"smiles": "CC(C)=CCCC(C)=CCCC(C)=CCSc1ccccc1C(=O)O", "activation": "4.74%"},
      {"smiles": "COC(=O)/C=C(/C)N", "activation": "8.47%"}
    ]}
  ]
}
